Test results published in the supplement of paper PMC7156485.
± gives the standard deviation of the averaged measurements.

Tests used:
Conditions in all cases: concentration: 10 µM; 24 h
HCC1569 [1] = assay: cell number relative to DMSO (% of DMSO); higher = more cells (less growth inhibition / toxicity)
Procedure, shortened: (§1)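 H1.0 nuclear intensity or cell number is expressed as percent of the plate control, with the median of replicates taken. HCC1569 and TDF cells were treated with compounds at 10 µM for 24 h at 37 °C, in triplicate, then fixed and immunostained for H1.0 with DAPI as a nuclear stain. HCC1569 values were smoothed to correct for positional effects.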

TDF [2] = assay: as above
Procedure, shortened: as §1

TDF [3] = assay: H1.0 immunofluorescence intensity relative to DMSO (% of DMSO); higher = stronger H1.0 induction, active = 120 or more
Procedure, shortened: as §1

HCC1569 [4] = assay: H1.0 immunofluorescence intensity relative to DMSO (% of DMSO); higher = stronger H1.0 induction, active = 140 or more
Procedure, shortened: as §1
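Wherever H1.0 immunofluorescence intensity relative to DMSO is given: TDF is a line of transformed human dermal fibroblasts of mesenchymal origin.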
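Wherever cell number relative to DMSO is given: TDF denotes transformed human dermal fibroblasts of mesenchymal origin.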

| SMILES | cell number (HCC1569 [1]) | cell number (TDF [2]) | H1.0 immunofluorescence intensity (TDF [3]) | H1.0 immunofluorescence intensity (HCC1569 [4]) |
| --- | --- | --- | --- | --- |
| CCCCCC#CCC#CCC#CCC#CCCCC(=O)O | 104 | 96.2 | 98.2 (inactive) | 101 (inactive) |
| COCC(=O)OC1(CCN(C)CCCc2nc3ccccc3[nH]2)CCc2cc(F)ccc2C1C(C)C.Cl.Cl (stereo not drawn) [Mibefradil dihydrochloride] | 84.2 | 90.1 | 111 (inactive) | 124 (inactive) |
| O=C(O)CN(CCOCCOCCN(CC(=O)O)CC(=O)O)CC(=O)O | 99.4 | 105 | 90.3 (inactive) | 88.9 (inactive) |
| O=C1C(=Cc2ccc(O)c(O)c2)Oc2c1ccc(OC1OC(CO)C(O)C(O)C1O)c2O (stereo not drawn) [Maritimein] | 99.5 | 94.8 | 102 (inactive) | 99.6 (inactive) |
| CC(=O)OCC=C(C)C=CC=C(C)C=CC1=C(C)CCCC1(C)C [Vitamin A acetate] | 98.7 | 107 | 91.8 (inactive) | 119 (inactive) |
| N#CC(=Cc1ccc(O)c(O)c1)C(=O)OCC=Cc1ccccc1 | 91.9 | 105 | 90.5 (inactive) | 115 (inactive) |
| COC(=O)C1C(O)CCC2CN3CCc4c([nH]c5ccccc45)C3CC21 (stereo not drawn) [Corynanthine] | 106 | 94.3 | 102 (inactive) | 95.3 (inactive) |
| CC(=O)C(C)=NO [2,3-Butanedione monoxime] | 100 | 95.2 | 106 (inactive) | 115 (inactive) |
| NS(=O)(=O)c1cccc2c1c([N+](=O)[O-])cc1nc([O-])c([O-])nc12.[Na+].[Na+] [NBQX disodium] | 104 | 103 | 93.8 (inactive) | 91.8 (inactive) |
| CCOC([O-])=Nc1c[n+](N2CCOCC2)no1 [Molsidomine] | 106 ± 1.7 | 96.4 ± 7.5 | 101 (inactive) | 94 (inactive) |
| O=C1NC(=O)C(c2c[nH]c3ccccc23)=C1c1c[nH]c2ccccc12 [Bisindolylmaleimide IV] | 91.2 | 119 | 94.7 (inactive) | 136 (inactive) |
| CCCCCCC=CCCCCCCCCCC(=O)O [11(Z)-Octadecenoic acid] | 99.8 | 101 | 112 (inactive) | 105 (inactive) |
| COc1cc2c(Nc3ccc(Br)cc3F)ncnc2cc1OCC1CCN(C)CC1 [Vandetanib] | 54.4 | 65.4 | 108 (inactive) | 142 (active) |
| O=c1cc(N2CCOCC2)oc2c(-c3ccccc3)cccc12 | 83.3 | 102 | 88 (inactive) | 155 (active) |
| CC(C)CN(CC(O)C(Cc1ccccc1)NC(=O)OC1CCOC1)S(=O)(=O)c1ccc(N)cc1 (stereo not drawn) [Amprenavir] | 103 | 101 | 100 (inactive) | 108 (inactive) |
| O=c1c(O)c(-c2ccc(O)cc2)oc2cc(O)cc(O)c12 [Kaempferol] | 98.4 | 93.9 | 93.5 (inactive) | 115 (inactive) |
| CN1C2CCC1CC(OC(=O)c1c[nH]c3ccccc13)C2 (stereo not drawn) [Tropisetron] | 102 | 92.9 | 101 (inactive) | 112 (inactive) |
| O=C(O)/C=C/c1ccc(O)c(O)c1 [Caffeic acid] | 98.5 ± 1.5 | 99.8 ± 4.1 | 94.5 (inactive) | 96.2 (inactive) |
| O=C(NC(NC(=S)Nc1ccc(F)c([N+](=O)[O-])c1)C(Cl)(Cl)Cl)C(c1ccccc1)c1ccccc1 (stereo not drawn) [ATM/ATR Kinase Inhibitor] | 62.4 | 64.5 | 112 (inactive) | 179 (active) |
| O=c1cc(-c2ccc(O)c(O)c2)oc2cc(O)cc(O)c12 [Luteolin] | 74.6 ± 15 | 62.6 ± 57 | 124 (active) | 120 (inactive) |
| C[C@H](O)[C@H](O)[C@H]1CNc2[nH]c(N)nc(=O)c2N1.Cl.Cl | 103 | 97.2 | 92.5 (inactive) | 97 (inactive) |
| CCCCCC(=O)C=CC=CCCCCCCCC(=O)O [13-Ketooctadecadienoioc acid] | 99.9 | 97.6 | 95.9 (inactive) | 103 (inactive) |
| Cl.OCC1NCC(O)C(O)C1O (stereo not drawn) [1-Deoxynojirimycin hydrochloride] | 97.8 | 106 | 85.2 (inactive) | 91.8 (inactive) |
| O=C1NC(c2cccc([N+](=O)[O-])c2)=CCN1c1ccccc1O | 104 | 104 | 95.6 (inactive) | 94.9 (inactive) |
| CS(=O)(=O)c1ccc(C2=C(c3ccccc3)C(=O)OC2)cc1 [Rofecoxib] | 98.3 | 88.9 | 98.4 (inactive) | 111 (inactive) |
| O=C1CN(/N=C/c2ccc(-c3ccc([N+](=O)[O-])cc3)o2)C([O-])=N1.[Na+] | 93.8 | 104 | 97.3 (inactive) | 111 (inactive) |

| SMILES | cell number (HCC1569 [1]) | cell number (TDF [2]) | H1.0 immunofluorescence intensity (TDF [3]) | H1.0 immunofluorescence intensity (HCC1569 [4]) |
| --- | --- | --- | --- | --- |
| CCCCCCCCC=CCC=CCC=CCCCC(=O)O [5(Z), 8(Z), 11(Z)-Eicosatrienoic Acid] | 102 ± 2.9 | 105 ± 7.9 | 98.1 (inactive) | 97.8 (inactive) |
| COc1cc2c(cc1CC=C(C)C)C(=O)CC(c1ccc(O)cc1)O2 (stereo not drawn) [Bavachinin A] | 103 | 104 | 99.5 (inactive) | 96.7 (inactive) |
| C=CC(=O)c1ccc2ccccc2c1 | 99.7 | 92 | 103 (inactive) | 113 (inactive) |
| COc1ccc2c(c1OC)C(=O)OC2C1c2c(cc3c(c2OC)OCO3)CCN1C.Cl (stereo not drawn) [Noscapine hydrchloride] | 102 | 93.7 | 97.1 (inactive) | 96.5 (inactive) |
| COc1ccc(-c2coc3cc(O)ccc3c2=O)cc1 [Formononetin] | 104 | 103 | 87.5 (inactive) | 80.9 (inactive) |
| CCCC1CC(C(=O)NC(C(C)Cl)C2OC(SC)C(O)C(O)C2O)N(C)C1.Cl (stereo not drawn) [Clindamycin.HCl] | 111 | 110 | 106 (inactive) | 91.3 (inactive) |
| CCCCCC(O)CCC1C(O)CC(=O)C1CCCCCCC(=O)O (stereo not drawn) [13,14-Dihydro-prostaglandin E1] | 97.1 | 104 | 94.9 (inactive) | 103 (inactive) |
| [N-]=[N+]=Nc1ccc(C(=O)CSCC(NC(=O)CCC(N)C(=O)O)C(=O)NCC(=O)O)cc1 (stereo not drawn) [S-(p-Azidophenacyl)glutathione] | 103 | 105 | 95.5 (inactive) | 79.9 (inactive) |
| CC1(C)CC1C(=O)NC(=CCCCCSCC(N)C(=O)O)C(=O)O (stereo not drawn) [Cilastatin] | 100 | 94 | 101 (inactive) | 119 (inactive) |
| NCCCS(=O)(=O)[O-].[Na+] [3-Amino-1-propanesulfonic acid sodium] | 94.4 | 99.3 | 93.2 (inactive) | 91.9 (inactive) |
| CC12CCC(=O)C=C1C=CC1C2CCC2(C)C1CCC21CCC(=O)O1 (stereo not drawn) [Canrenone] | 99.6 | 103 | 89.7 (inactive) | 102 (inactive) |
| NC(C(=O)O)C1CC1C(=O)O [(2S,1'S,2'S)-2-(carboxycyclopropyl)glycine] | 105 | 110 | 85.1 (inactive) | 83.4 (inactive) |
| COc1cc(Br)c(Nc2nc(-c3c(C)nc4ncccn34)cs2)c(Br)c1 | 61.1 | 53.8 | 108 (inactive) | 199 (active) |
| Nc1ncnc2c1ncn2C1OC(C(=O)NC2CC2)C(O)C1O (stereo not drawn) [5'-(N-Cyclopropyl)carboxamidoadenosine] | 99.6 | 95.1 | 97.8 (inactive) | 93.6 (inactive) |
| COc1ccc(-c2ccc3cc(C(=O)O)ccc3c2)cc1C12CC3CC(CC(C3)C1)C2 [Adapalene] | 85.4 | 88.7 | 99.5 (inactive) | 102 (inactive) |
| COC(=O)c1ccccc1O [Methyl salicylate] | 100 | 104 | 92.2 (inactive) | 113 (inactive) |
| COc1ccc(Cl)cc1NC(=O)Nc1cc(C)nc2ccccc12 [IGF-1R Inhibitor II] | 103 | 97.7 | 98.8 (inactive) | 106 (inactive) |
| CN(C)c1ccc(O)c2c1CC1CC3C(N(C)C)C(=O)C(C(N)=O)=C(O)C3(O)C(=O)C1=C2O (stereo not drawn) [Minocycline] | 107 | 101 | 110 (inactive) | 88.6 (inactive) |
| CCN1CCCC1CNC(=O)c1c(O)c(Cl)cc(Cl)c1OC.O=C(O)C(O)C(O)C(=O)O [S(+)-Raclopride L-tartrate] | 101 | 105 | 90.3 (inactive) | 99.9 (inactive) |
| CCN(Cc1ccncc1)C(=O)C(CO)c1ccccc1 (stereo not drawn) [Tropicamide] | 104 ± 5.5 | 105 ± 8.1 | 98.4 (inactive) | 100 (inactive) |
| CCNC(=O)CC[C@H](N)C(=O)O [L-Theanine] | 103 | 103 | 102 (inactive) | 95.6 (inactive) |
| CCC=CCC=CCC=CCC=CCC=CCC=CCCC(=O)O [Docosahexaenoic acid] | 99.8 ± 4.3 | 97.5 ± 3.1 | 104 (inactive) | 105 (inactive) |
| CC(O)C1C(=O)N2C(C(=O)O)=C(SCCN=CN)CC12 (stereo not drawn) [Imipenem] | 111 | 109 | 97.1 (inactive) | 102 (inactive) |
| CCCCCCCC/C=C\CCCCCCC(O)C(=O)O (stereo not drawn) [(9Z)-2-hydroxy-9-octadecenoic acid] | 100 | 88.9 | 102 (inactive) | 91.2 (inactive) |
| O=C1OC(CN2CCOCC2)CN1/N=C/c1ccc([N+](=O)[O-])o1 (stereo not drawn) | 102 | 96.5 | 96.7 (inactive) | 104 (inactive) |
| CC(C)c1ccc(C(=O)N=C(N)N)cc1S(C)(=O)=O [N''-[4-isopropyl-3-(methylsulfonyl)benzoyl]guanidine] | 101 | 93.4 | 99.1 (inactive) | 100 (inactive) |
